Screens deposited in PubChem BioAssay by National Center for Advancing Translational Sciences (NCATS).
NS1 inh: qHTS Assay for Inhibitors of Influenza NS1 Protein Function; Potency, µM (top dose mostly 46.1 µM), inactives show at the highest dose activity, positive = more growth; actives 0.4% (n = 270,000); calls by dose curve; further: potency means the concentration at half of the fitted maximal effect; actives are rising curves; nearly all actives have a fitted effect of over 50% in size
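In this qHTS, NS1 from influenza A is expressed in budding yeast, where it slows growth. Cells are switched from glucose to 2% galactose medium (pH 6.0, -URA), treated with compound, and growth recovery is read at OD600.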
CHX counter: Cycloheximide Counterscreen for Small Molecule Inhibitors of Shiga Toxin | cell reporter, cycloheximide protein synthesis inhibition counterscreen | max response, % | actives 12% (n = 300,000); in the data active means max response mostly above about 13%, no sharp cut-off; inactive means mostly below about 14%; further: read at 38.3 µM for the half of the compounds with a filed dose; 0% is about no effect
Shiga inhibitor: A qHTS for Small Molecule Inhibitors of Shiga Toxin | actives 9.2% (n = 290,000) | inhibition, % at 38.7 µM | AID 2315, 2010 | Vero cells, Shiga toxin protein synthesis inhibition reporter; in the data active means inhibition mostly above about 28%, no sharp cut-off; inactive means mostly below about 43%; further: 0% is about no effect
Pf growth 48h: Primary qHTS for delayed death inhibitors of the malarial parasite plastid, 48 hour incubation; P. falciparum luciferase growth in erythrocytes, 48 h; AID 504832, 2011; Potency, µM (doses to about 28.7 µM), inactives show at the highest dose activity change, negative = inhibition, most hits filed as inhibitors; actives 5.9% (n = 310,000); further: potency means the concentration at half of the fitted maximal effect; on the % scale 0 is the no-effect control and ±100 the full control effect
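Parasite viability was followed by luminescence of a genomically integrated firefly luciferase. Cultures held 0.1% parasitemia at 2% hematocrit (final), incubated under 5% CO2 at 37 C.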
Pf growth 96h: Primary qHTS for delayed death inhibitors of the malarial parasite plastid, 96 hour incubation. Potency, µM (doses to about 28.7 µM), for the others: top-dose activity change, negative = inhibition, most hits filed as inhibitors. AID 504834, 2011. P. falciparum luciferase reporter growth, 96 h. actives 6.9% (n = 320,000); further: potency means the concentration at half of the fitted maximal effect; on the % scale 0 is the no-effect control and ±100 the full control effect
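Delayed-death screen, second-generation endpoint: infected erythrocytes, 2% hematocrit, 0.05% parasitemia final; 96 hours at 37 C, 5% CO2; luciferase detection reagent; luminescence decrease equals reduced growth.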
* hit, by the source's call. Sampled rows, rich in hits. Any-hit rate of the full collection: about 21%. Unless noted, the call rests on the fitted dose curve; in most records, active means well fitted inhibition curve with a large enough effect; inconclusive means small, poorly fitted or top-dose-only effect, or another doubt; inactive means no such curve, though single readings can be large or run the other way.

Cc1cc(C)cc(-c2nnc(SCC(=O)c3c(N)n(C4CC4)c(=O)[nH]c3=O)o2)c1 was read as Pf growth 48h 0% and Pf growth 96h 22%.
For CCC(C)Nc1nc2c(c(=O)n(C)c(=O)n2C)n1Cc1cccc(C)c1 (stereo not given) the results were NS1 inh -2%, CHX counter -7, Shiga inhibitor -6, Pf growth 48h 15µM* and Pf growth 96h 74%.
For Cc1ccc(Nc2nnc(SCC(=O)c3c(N)n(C4CC4)c(=O)[nH]c3=O)s2)cc1C the results were Pf growth 48h -23% and Pf growth 96h inconclusive.
`O=C(Nc1nc2ccccc2[nH]1)C1CCCO1` (stereo not given) gave NS1 inh -4%, CHX counter 23*, Shiga inhibitor 41, Pf growth 48h 79% and Pf growth 96h 15%.
Screening O=C(Nc1ccc(F)cc1)Nc1sccc1-c1nc2ccccc2s1 returned NS1 inh 0%, CHX counter 9, Shiga inhibitor 23, Pf growth 48h 8.3µM* and Pf growth 96h inconclusive.
`CCCCC1(CC(=O)OC)C(=O)N(c2ccccc2)N(c2ccccc2)C1=O` gave NS1 inh -14%, CHX counter -6, Shiga inhibitor -4, Pf growth 48h inconclusive and Pf growth 96h 42%.
For Fc1cccc(Cl)c1CN1CCN(c2nc3ccccc3s2)CC1 the results were NS1 inh -12%, CHX counter 53*, Shiga inhibitor 159*, Pf growth 48h 66% and Pf growth 96h 129%.
For COc1cc(CN2CCCC(CO)(Cc3cccc(Cl)c3)C2)cc2c1OCO2 (stereo not given) the results were NS1 inh 10%, CHX counter -4, Shiga inhibitor -10, Pf growth 48h inconclusive and Pf growth 96h 78%.
`C/C(CC(=O)NCC(C)C)=N\NC(=O)COc1cc(C)c(Br)cc1Br` gave NS1 inh -14%, CHX counter -2, Shiga inhibitor -14, Pf growth 48h -6% and Pf growth 96h -29%.
O=C(Nc1cccc(OC(=O)c2ccc(Br)o2)c1)c1ccccc1 was read as NS1 inh -64%, CHX counter 21, Shiga inhibitor 24, Pf growth 48h 33% and Pf growth 96h 49%.
For CN1C(=O)/C(=C/c2cccc(Cl)c2)Sc2ccc(C(=O)N3CCCC3)cc21 the results were NS1 inh -40%, CHX counter 0, Shiga inhibitor -1, Pf growth 48h inconclusive and Pf growth 96h 18%.
`COc1ccc(C(c2nnnn2C2CCCCC2)N2CCN(c3ccccc3)CC2)cc1` (stereo not given) gave NS1 inh -6%, CHX counter -8, Shiga inhibitor -18, Pf growth 48h 10µM* and Pf growth 96h 157%.
CCC(=O)NC(=S)Nc1ccc(N2CCOCC2)cc1 was read as NS1 inh 8%, CHX counter 28*, Shiga inhibitor 96*, Pf growth 48h 81% and Pf growth 96h 37%.
CCN(CC)S(=O)(=O)c1ccc2oc(C(=O)NCC3COc4ccccc4O3)c(C)c2c1 (stereo not given) was read as NS1 inh inconclusive, CHX counter 5, Shiga inhibitor 5, Pf growth 48h 10µM* and Pf growth 96h inconclusive.
For CCc1cccc(CC)c1NC(=S)NCCc1c(C)[nH]c2ccccc12 the results were NS1 inh 13%, CHX counter -3, Shiga inhibitor -13, Pf growth 48h 13µM* and Pf growth 96h 13µM*.
For O=C(N/N=C/c1cccnc1)c1cccc(N2CCCC2=O)c1 the results were NS1 inh 0%, CHX counter 27*, Shiga inhibitor 35, Pf growth 48h 25% and Pf growth 96h 40%.
Screening COc1ccc(C(=O)Nc2cccc(NC(=O)c3cccs3)c2)cc1 returned NS1 inh -6%, CHX counter 25*, Shiga inhibitor 20*, Pf growth 48h 46% and Pf growth 96h 4%.
For Cc1ccc(-n2nc3c(c2NC(=O)c2c(F)cccc2Cl)CS(=O)(=O)C3)cc1C the results were NS1 inh 20%, CHX counter -3, Shiga inhibitor 6, Pf growth 48h inconclusive and Pf growth 96h inconclusive.
